CYP2C9 inh – blocks human cytochrome P450 2C9; CYP2C9 Supersomes, luciferin-H conversion, luminescence; AID 777; 96,000 tested, 20% active; P11712; inhibition, % at 5 µM;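 active means blocking of liver enzyme CYP2C9 beyond about 50% at 5 µM, limit read from the data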
PostGolgi ctrl – yeast control strain growth, post-Golgi counter-screen | inhibition, % at 10 µM | efflux-deficient yeast background strain, growth absorbance A615, 16 h | 98,000 tested, 5% active
PostGolgi yeast – growth inhibition of a yeast mutant, post-Golgi transport screen | inhibition, % at 10 µM | 98,000 tested, 0.9% active | post-Golgi transport phenotypic cell assay | AID 739;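 further: yeast cells grown in 1536-well plates; yeast grown about 18 h at 30C before absorbance read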
CYP2C9 activ – CYP2C9 (human) activation | P11712 | recombinant CYP2C9, luciferin-H conversion, luminescence; stronger effect = higher value; factor 1 = untreated enzyme, 0 = blocked | activation factor at 5 µM | 96,000 tested, 1.4% active | AID 1024;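 active means activation factor of 2 or more for CYP2C9 at a 5 µM dose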
CYP2C19 inh – inhibitors of human CYP2C19 | P33261 | inhibition, % at 5 µM | CYP2C19 Supersomes, luciferin-H EGE luminescence, 30 min | 96,000 tested, 21% active;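 active means CYP2C19 inhibition above a set limit at 5 µM in the primary screen, cut at about 50% in these data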
Target sequence (P33261 whole entry, looked up): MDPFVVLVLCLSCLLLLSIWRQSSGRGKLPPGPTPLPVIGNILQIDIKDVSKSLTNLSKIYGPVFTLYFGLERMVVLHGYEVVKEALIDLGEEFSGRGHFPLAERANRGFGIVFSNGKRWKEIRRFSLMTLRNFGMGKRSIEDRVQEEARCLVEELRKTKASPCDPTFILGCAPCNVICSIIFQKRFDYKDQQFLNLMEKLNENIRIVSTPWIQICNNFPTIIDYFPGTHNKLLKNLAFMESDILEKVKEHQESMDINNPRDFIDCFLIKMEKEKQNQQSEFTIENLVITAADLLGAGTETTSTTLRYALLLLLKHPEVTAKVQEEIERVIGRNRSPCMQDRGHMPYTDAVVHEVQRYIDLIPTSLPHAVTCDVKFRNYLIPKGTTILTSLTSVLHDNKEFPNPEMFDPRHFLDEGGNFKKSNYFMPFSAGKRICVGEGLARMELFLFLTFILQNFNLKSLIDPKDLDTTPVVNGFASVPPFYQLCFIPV
CYP2C19 act – cytochrome P450 2C19 (human) activation | recombinant CYP2C19, luciferin-H EGE luminescence; stronger effect = higher value; 0 = fully inhibited enzyme, 1 = untreated enzyme | activation factor at 5 µM | 96,000 tested, under 10 active | AID 1025;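 active means activation factor of at least 2 at 5 µM in the primary screen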
Of the large screens only hits and unclear results are named; the others gave an inactive call. A selection: hits, their analogues and other compounds. The true share with any hit is near 32%. Unless noted, no stated cut-off is given here; in the data, active means inhibition above about 30%; inactive means the rest.

CCCCCOC(=O)NCC(O)c1ccccc1 (stereo not drawn)	none
Cc1ccc(C)c(C(=O)CCC(=O)Nc2cccnc2)c1	none
Cc1ccc2c(CC(=O)O)coc2c1C	none
Cc1occc1-c1nnc(SCC(=O)NCCc2ccccc2)n1C(C)c1ccccc1 (stereo not drawn)	CYP2C9 inh 84
O=C(Oc1c(CN2CCOCC2)cc(Cl)c2cccnc12)c1ccc(F)cc1	CYP2C9 inh 62
CCOC(=O)CN1C(=O)C(Sc2n[nH]c(-c3ccccc3)n2)CCc2ccccc21 (stereo not drawn)	CYP2C9 inh 93, CYP2C19 inh 89
Cc1cc(C)n(Cc2cccc(F)c2)c(=O)c1C#N	none
CC(C)c1cc(C(=O)O)n(-c2ccccc2)n1	none
C=CCNC1=C(Cl)C(=O)N(c2cccc(Cl)c2Cl)C1=O	CYP2C19 inh 90
CC(=NCc1ccco1)c1c(C)[nH]n(-c2nc3ccccc3s2)c1=O	none
CCOC(=O)C(NC(=O)c1ccc(OC)cc1)(OCC1(CC)COC1)C(F)(F)F (stereo not drawn)	CYP2C9 inh 63
O=C(CN1C(=O)NC2(CCCC2)C1=O)Nc1ccccc1F	CYP2C9 activ 2.3
CCOC(=O)c1c(N)sc(C(O)(C(F)(F)F)C(F)(F)F)c1-c1ccc(Cl)cc1	CYP2C9 inh 86, PostGolgi ctrl 72, CYP2C19 inh 62
O=C(CC1C(=O)NCCN1C(=O)Nc1ccccc1)Nc1ccc2c(c1)OCCO2 (stereo not drawn)	none
CC(C)Cn1c(N)c(C(=O)COC(=O)c2ccncc2)c(=O)n(C)c1=O	CYP2C9 inh 53
CCn1c(-c2ccccc2Cl)nn(CC(=O)Nc2ccccc2OC)c1=S	CYP2C19 inh 91
CN1CCN(S(=O)(=O)c2ccc(Br)c3nsnc23)CC1	none
Cc1cc(NC(=O)CCC2CCCC2)no1	CYP2C19 inh 59
Cc1noc(C)c1C(=O)N1CCc2ccccc2C1	none
O=C(O)CC(C(=O)Nc1cccc(C(F)(F)F)c1)C1CCCO1 (stereo not drawn)	none
O=C(CSc1nc(-c2ccccc2)cc(=O)[nH]1)N1CCc2ccccc21	CYP2C9 inh 69
N=c1n(CC(=O)O)c2ccccc2n1Cc1ccccc1Cl	none
CCOCC(=O)Nc1ccc(S(=O)(=O)Nc2ncccn2)cc1	none
CC(C)(C)c1nc(S(=O)(=O)c2ccc(Cl)cc2)c(N2CCOCC2)o1	none
CC(C)c1c(O)nc(SCC(=O)Nc2ccc3c(c2)CCC3)[nH]c1=O	none
Cc1nn(-c2cc(C)c3ccccc3n2)c2c1CCC2	none
Cc1ccc(C(=O)C(OC(=O)CNS(=O)(=O)c2ccccc2)c2ccccc2)cc1 (stereo not drawn)	CYP2C9 inh 55
Cc1ccccc1-n1c(Cn2c(=O)sc3ccccc32)nnc1SCC(=O)N1CCOCC1	none
Cc1ccnc(NC(=O)CCC2CCCCC2)c1	CYP2C19 inh 86
CCOC(=O)C(CC)n1cnc2c(nnn2-c2ccc(C)cc2)c1=O (stereo not drawn)	CYP2C9 inh 50.3
CCOC(=O)c1sc(NC(=O)CCN2C(=O)c3cccc([N+](=O)[O-])c3C2=O)c(C(=O)OCC)c1C	CYP2C9 inh 56.7
COc1cccc(CNC(=O)C2CCCN(S(=O)(=O)c3cnc[nH]3)C2)c1 (stereo not drawn)	CYP2C9 inh 77, CYP2C19 inh 92
Cc1ccc(S(=O)(=O)NCCOCCNS(=O)(=O)c2ccc(C)cc2)cc1	CYP2C9 activ 2, CYP2C19 inh 68
COc1ccc2c(CC(=O)N(C)CC3COc4ccccc4O3)coc2c1 (stereo not drawn)	CYP2C9 inh 88, CYP2C19 inh 99
Nc1nonc1C(=O)NC(c1ccccc1)c1ccccc1	CYP2C9 inh 78, CYP2C19 inh 90
CCSc1nnc(NC(=O)COc2cccc3ccccc23)s1	CYP2C9 inh 57
Cc1cccc(N2CCN(C(=O)c3cc4c(=O)n(C)c5ccccc5c4n3C)CC2C)c1 (stereo not drawn)	CYP2C9 inh 94.3, PostGolgi ctrl 36.5, CYP2C19 inh 99.0
O=C(CCCC(=O)N(CC(=O)NC1CCCCC1)Cc1ccc2c(c1)OCO2)Nc1ccccn1	CYP2C9 inh 63.9, CYP2C19 inh 64.6
COC(=O)c1ccc(OCC(O)CN(CCO)CCO)cc1 (stereo not drawn)	none
Cc1ccc(N(C)C(=O)N2CCN(S(=O)(=O)c3c(C)cc(C)cc3C)CC2)cc1	CYP2C9 inh 74.9, CYP2C19 inh 64.2
COc1cc(C)c(Cl)cc1S(=O)(=O)NCC1CCCO1 (stereo not drawn)	CYP2C19 inh 94.4
CC1=C(C(=O)OCCOC(C)C)C(c2cccnc2)C2=C(CCCC2=O)N1 (stereo not drawn)	CYP2C9 inh 56, CYP2C19 inh 70
O=C(O)c1ccc(CSc2n[nH]c(-c3ccco3)n2)cc1	none
Cc1cc(/C=C2/NC(=O)NC2=O)c(C)n1-c1sc2c(c1C#N)CCCC2	none
CN(C(=O)CSc1ccccc1C(=O)O)C1CCCCC1	none
Cc1ccccc1-c1nc(CS(=O)(=O)CC(=O)N2CCc3ccccc32)c(C)o1	none (no result: CYP2C9 inh, CYP2C9 activ, CYP2C19 inh, CYP2C19 act)
COC(=O)c1cccc(NC(=O)c2ccc(S(=O)(=O)N3CCN(C)CC3)cc2)c1	none
O=c1cc(CSc2nnnn2-c2ccccc2)nc2scc(-c3ccccc3)n12	none
COC(=O)c1c(NC(=O)CSc2nnc(-c3cccnc3)n2Cc2ccco2)sc(C)c1C	CYP2C9 inh 85, CYP2C19 inh 84
COc1cc(C2N=C(c3ccccc3)NO2)cc(Br)c1O (stereo not drawn)	CYP2C19 inh 87
Nc1nonc1C(=Nc1ccccc1)NO	none
N#CC1=C(N)SC(N)=C(C#N)C1c1cccc(Oc2ccccc2)c1	CYP2C9 inh 92.3
CCOc1ccccc1N(C)C(=O)C1CCN(S(=O)(=O)c2cccc3nonc23)CC1	CYP2C9 inh 94.1, CYP2C19 inh 84.9
Cc1ccccc1N(CC(=O)N/N=C/c1ccc(N(C)C)cc1)C(=O)c1ccccc1	CYP2C9 inh 93.3, CYP2C19 inh 88.9
O=C(/C=C/c1c(Cl)cccc1Cl)N1CCN(c2ncccn2)CC1	CYP2C9 inh 52, CYP2C19 inh 96
CCOC(=O)C1=C(C)NC(=O)NC1c1ccc(OC)c(CN2CCOCC2)c1 (stereo not drawn)	none
COc1ccc(NC(C)=O)cc1NC(=O)CN1CCN(S(=O)(=O)c2ccc(C(C)C)cc2)CC1	none
CC(=O)c1sc(Nc2ccccn2)nc1C	none
COc1ccc(NC(=O)C(c2ccccc2)N(C)C(=O)CNC(C)=O)cc1 (stereo not drawn)	none
Cc1ccc2c(c1)N(CC(=O)NCCc1c[nH]c3ccccc13)C(=O)CO2	CYP2C19 inh 93.1
CCOC(=O)c1sc(NC(=O)/C=C/c2cnn(C)c2C)c(C(=O)OCC)c1C	none
O=C1c2cccnc2C(=O)N1c1cccc(-c2nc3ccccc3o2)c1	none
COc1cc(C)nc(OCCNC(=O)COc2ccc(Cl)cc2Cl)n1	CYP2C9 inh 63, CYP2C19 inh 73
CCOC(=O)CC1C(=O)NCCN1S(=O)(=O)c1cc(Cl)c(Cl)cc1Cl (stereo not drawn)	CYP2C19 inh 62
O=C1NCCNC1(c1c[nH]c2ccccc12)C(F)(F)F (stereo not drawn)	none

Compound activity from PubChem.
